Records with an inconclusive call do not appear. Where a call stands in place of a potency, no number is given. The source made the active and inactive calls. Unless noted, calls follow the shape of the dose curve; as a rule, active = well fitted curve in the direction sought with a large enough effect in the repeat runs; inconclusive = weak or mixed curves; inactive = no such curve, though single readings can be large; an effect the other way counts as inactive or inconclusive.
Experiments:
[1] = qHTS assay to identify aromatase inhibitors - cell viability counter screen (AID 743084);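 also: cells stimulated with testosterone during compound exposure; nearly all actives have a fitted effect of over 55% in size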
[2] = target: Aryl hydrocarbon receptor (Homo sapiens) (UniProt P35869); assay: qHTS assay to identify small molecule that activate the aryl hydrocarbon receptor (AhR) signaling pathway (AID 743085); also: nearly all actives have a fitted effect of over 15% in size; also: potency is read from the fitted curve at half-maximal effect;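 as to activation: HG2L7.5c1 human HepG2 liver cells with stably integrated DRE-driven firefly reporter; series mostly up to about 70 µM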
Outline: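 Luminescence read-out: ONE-Glo reagent, 30 min at room temperature, in HG2L7.5c1 HepG2 reporter cells treated 24 h at 37C. Viability was measured beforehand by CellTiter-Fluor fluorescence after 30 min at 37C.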

[3] = qHTS assay to identify small molecule that activate the aryl hydrocarbon receptor (AhR) signaling pathway - cell viability counter screen (AID 743086); also: nearly all actives have a fitted effect of over 45% in size; also: potency is read from the fitted curve at half-maximal effect
Outline: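 Cytotoxicity counter screen: CellTiter-Fluor signal (30 min, 37 C) in 4000 HepG2 cells/well carrying the DRE-luciferase reporter, following 24 h compound exposure at 37 C.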

[4] = target: Peroxisome proliferator-activated receptor gamma (Homo sapiens) (UniProt P37231); assay: qHTS assay to identify small molecule agonists of the peroxisome proliferator-activated receptor gamma (PPARg) signaling pathway (AID 743094; active = well fitted activation curve with a large enough effect in the signal ratio in the repeat runs, not every such curve was filed as active; the % refers to the signal ratio)
Outline: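 Reporter activation was scored by fluorescence of cleaved LiveBLAzer B/G substrate (1 h, room temperature) in PPARg-bla HEK293H cells previously treated 17 h at 37C with DMSO-dissolved compounds.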

[5] = target: Peroxisome proliferator-activated receptor gamma (Homo sapiens) (UniProt P37231); assay: qHTS assay to identify small molecule antagonists of the peroxisome proliferator-activated receptor gamma (PPARg) signaling pathway (AID 743191; calls by dose curve; also: series mostly up to about 63 µM; nearly all actives have a fitted effect of over 30% in size)
Outline: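 Beta-lactamase reporter under UAS control in HEK293H PPARg-bla cells; compound treatment 17 h at 37C. Read-out: fluorescence intensity after 1 h room-temperature incubation with LiveBLAzer B/G FRET substrate.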

[6] = qHTS assay to identify small molecule antagonists of the peroxisome proliferator-activated receptor gamma (PPARg) signaling pathway - cell viability counter screen (AID 743194); details: Potency: co-treated with 50 nM rosiglitazone; also: nearly all actives have a fitted effect of over 55% in size
Outline: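 Viability was measured as CellTiter-Glo luminescence in GeneBLAzer PPARg UAS-bla HEK293H cells. These cells had been exposed 17 h at 37 C to compounds together with rosiglitazone at 50 nM final, with the beta-lactamase readout taken in the same wells.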

[7] = qHTS assay for small molecule agonists of the antioxidant response element (ARE) signaling pathway (AID 743202; active = well fitted activation curve with a large enough effect in the signal ratio in the repeat runs, not every such curve was filed as active; the % refers to the signal ratio; also: potency is read from the fitted curve at half-maximal effect)
Outline: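 After 16 hours of compound treatment at 37 C, HepG2 cells with a stably integrated ARE-driven beta-lactamase reporter were loaded 2 hours at room temperature with LiveBLAzer B/G FRET substrate and fluorescence intensity measured.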

[8] = qHTS assay for small molecule agonists of the antioxidant response element (ARE) signaling pathway - cell viability counter screen (AID 743203; calls by dose curve; also: nearly all actives have a fitted effect of over 55% in size)
Outline: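 Viability counter screen: stably transfected ARE-bla HepG2 line, 16 hrs compound exposure at 37C/5% CO2, ATP-based CellTiter-Glo luminescence measured in the reporter wells.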

[9] = qHTS assay for small molecule activators of the heat shock response signaling pathway - cell viability counter screen (AID 743209); also: nearly all actives have a fitted effect of over 50% in size
Outline: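 Viability of HSE-bla HeLa cells is measured with CellTiter-Glo in the wells already used for the reporter read. Compound exposure lasts 5 h at 37 C, and luminescence is read after 30 min at room temperature.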

[10] = qHTS assay to identify small molecule agonists of the peroxisome proliferator-activated receptor delta (PPARd) signaling pathway - cell viability counter screen (AID 743211); also: nearly all actives have a fitted effect of over 55% in size
Outline: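 Read-out: CellTiter-Glo luminescence, 30 min RT, measured in the same wells as the beta-lactamase reporter. Cells: GeneBLAzer PPAR delta UAS-bla HEK293H, 3000 cells/well, compound exposure 17 h at 37C.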

[11] = target: Peroxisome proliferator-activated receptor delta (Homo sapiens) (UniProt Q03181); assay: qHTS assay to identify small molecule agonists of the peroxisome proliferator-activated receptor delta (PPARd) signaling pathway (AID 743212; calls by dose curve)
Outline: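 Beta-lactamase reporter readout: a ratiometric FRET signal from the LiveBLAzer substrate after 2 h at room temperature. Compound exposure at 37 °C in PPARδ-bla HEK293H cells driven by an upstream activator sequence.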

[12] = qHTS assay to identify small molecule antagonists of the peroxisome proliferator-activated receptor delta (PPARd) signaling pathway - cell viability counter screen (AID 743213); also: nearly all actives have a fitted effect of over 50% in size
Outline: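 HEK293H cells with the PPARd UAS-bla reporter, co-treated 17 h at 37 C with compounds and L165041 (300 nM final), were lysed with CellTiter-Glo. Luminescence indicated viable cell content.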

[13] = target: Peroxisome proliferator-activated receptor delta (Homo sapiens) (UniProt Q03181); assay: qHTS assay to identify small molecule antagonists of the peroxisome proliferator-activated receptor delta (PPARd) signaling pathway (AID 743215; active = well fitted inhibition curve with a large enough effect in the signal ratio in the repeat runs, not every such curve was filed as active; the % refers to the signal ratio;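 also: cells stimulated with agonist L165041 at 300 nM final during compound exposure; series mostly up to about 62 µM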)
Outline: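 Plated HEK293H PPARd-bla cells rested 5 h at 37 C and 5% CO2. Compound, then agonist L165041 at 300 nM final, was added; 17 h at 37 C followed. Substrate loading, 2 h room temperature, fluorescence measured.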

[14] = target: Bile acid receptor (Homo sapiens) (UniProt Q96RI1); assay: qHTS assay to identify small molecule antagonists of the farnesoid-X-receptor (FXR) signaling pathway (AID 743217; active = well fitted inhibition curve with a large enough effect in the signal ratio in the repeat runs, not every such curve was filed as active; the % refers to the signal ratio)
Outline: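 Screen of the Tox21 10K library in quantitative HTS format using FXR-UAS-bla HEK 293T reporter cells. Agonist chenodeoxycholic acid, 50 uM final, added with compounds; 16 h incubation at 37 °C; beta-lactamase FRET fluorescence measured.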

[15] = qHTS assay to identify small molecule agonists of the farnesoid-X-receptor (FXR) signaling pathway - cell viability counter screen (AID 743218); also: nearly all actives have a fitted effect of over 45% in size
Outline: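 Viability of FXR-bla HEK 293T cells is measured by ATP-based CellTiter-Glo luminescence following 16 h compound treatment at 37 C and a prior 2 h room-temperature beta-lactamase substrate step.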

[16] = target: Bile acid receptor (Homo sapiens) (UniProt Q96RI1); assay: qHTS assay to identify small molecule agonists of the farnesoid-X-receptor (FXR) signaling pathway (AID 743220; active = well fitted activation curve with a large enough effect in the signal ratio in the repeat runs, not every such curve was filed as active; the % refers to the signal ratio)
Outline: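 FXR-UAS-bla HEK 293T cells carrying a UAS-driven beta-lactamase reporter were plated for 5 h at 37C/5% CO2, then exposed to DMSO-dissolved Tox21 10K compounds for 16 h at 37C. A LiveBLAzer B/G FRET substrate was loaded for 2 h at room temperature before fluorescence reading.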

[17] = qHTS assay to identify small molecule antagonists of the farnesoid-X-receptor (FXR) signaling pathway - cell viability counter screen (AID 743221; active = well fitted cell-killing curve with a large enough effect in the repeat runs, not every such curve was filed as active; also: nearly all actives have a fitted effect of over 50% in size)
Outline: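 HEK 293T FXR-bla cells, 5 h pre-incubation; compound + CDCA 50 uM final, 16 h, 37 C; beta-lactamase FRET read first, then CellTiter-Glo luminescence, 30 min RT.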

[18] = target: Vitamin D3 receptor (Homo sapiens) (UniProt P11473); assay: qHTS assay to identify small molecule agonists of the vitamin D receptor (VDR) signaling pathway (AID 743222; calls by dose curve)
Outline: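 Fluorescence from cleaved LiveBLAzer B/G FRET substrate served as readout. VDR-bla cells had been treated 16 h at 37C with test compounds in DMSO, following a 4 h settling period, and substrate was loaded for 2 h at RT.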

[19] = target: Vitamin D3 receptor (Homo sapiens) (UniProt P11473); assay: qHTS assay to identify small molecule antagonists of the vitamin D receptor (VDR) signaling pathway (AID 743223; active = well fitted inhibition curve with a large enough effect in the signal ratio in the repeat runs, not every such curve was filed as active; the % refers to the signal ratio)
Outline: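 Beta-lactamase reporter read-out: FRET substrate fluorescence after 2 h at room temperature, following 16 h exposure of VDR-bla cells to test compound plus 3 nM (final) 1alpha,25-dihydroxyvitamin D3 agonist at 37C.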

[20] = qHTS assay for small molecule activators of the heat shock response signaling pathway (AID 743210; active = well fitted activation curve with a large enough effect in the signal ratio in the repeat runs, with a control signal flat, not every such curve was filed as active; the % refers to the signal ratio; also: series mostly up to about 63 µM)
Outline: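 Compound exposure lasted 5 h at 37 C in HeLa cells carrying a heat-shock-element-driven beta-lactamase reporter. Read-out: fluorescence intensity after 2.5 h room-temperature loading with LiveBLAzer B/G FRET substrate.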

Sequence of Aryl hydrocarbon receptor (Homo sapiens) (P35869 whole entry, looked up): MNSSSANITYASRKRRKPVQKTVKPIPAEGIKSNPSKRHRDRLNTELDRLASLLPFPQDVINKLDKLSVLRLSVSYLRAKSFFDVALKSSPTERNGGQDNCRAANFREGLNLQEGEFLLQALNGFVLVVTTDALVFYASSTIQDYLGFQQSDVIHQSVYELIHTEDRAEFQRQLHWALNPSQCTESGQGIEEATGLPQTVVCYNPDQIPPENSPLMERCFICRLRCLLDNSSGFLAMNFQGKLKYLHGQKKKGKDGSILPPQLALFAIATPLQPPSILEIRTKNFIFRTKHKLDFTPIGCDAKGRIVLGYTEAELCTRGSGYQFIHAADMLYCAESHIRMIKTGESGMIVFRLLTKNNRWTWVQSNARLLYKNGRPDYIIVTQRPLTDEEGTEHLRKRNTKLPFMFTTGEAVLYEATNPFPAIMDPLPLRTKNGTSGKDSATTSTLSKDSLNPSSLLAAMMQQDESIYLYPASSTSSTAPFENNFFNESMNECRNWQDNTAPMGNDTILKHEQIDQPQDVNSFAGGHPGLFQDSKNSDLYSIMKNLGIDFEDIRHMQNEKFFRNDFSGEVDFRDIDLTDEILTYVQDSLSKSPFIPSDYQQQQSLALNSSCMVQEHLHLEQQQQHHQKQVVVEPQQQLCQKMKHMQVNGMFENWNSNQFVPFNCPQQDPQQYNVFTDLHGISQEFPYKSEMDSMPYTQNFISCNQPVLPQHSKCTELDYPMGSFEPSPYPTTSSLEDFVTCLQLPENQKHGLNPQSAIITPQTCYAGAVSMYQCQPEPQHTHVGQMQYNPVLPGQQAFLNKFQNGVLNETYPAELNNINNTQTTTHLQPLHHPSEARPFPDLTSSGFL
Sequence of Peroxisome proliferator-activated receptor delta (Homo sapiens) (Q03181 whole entry, looked up): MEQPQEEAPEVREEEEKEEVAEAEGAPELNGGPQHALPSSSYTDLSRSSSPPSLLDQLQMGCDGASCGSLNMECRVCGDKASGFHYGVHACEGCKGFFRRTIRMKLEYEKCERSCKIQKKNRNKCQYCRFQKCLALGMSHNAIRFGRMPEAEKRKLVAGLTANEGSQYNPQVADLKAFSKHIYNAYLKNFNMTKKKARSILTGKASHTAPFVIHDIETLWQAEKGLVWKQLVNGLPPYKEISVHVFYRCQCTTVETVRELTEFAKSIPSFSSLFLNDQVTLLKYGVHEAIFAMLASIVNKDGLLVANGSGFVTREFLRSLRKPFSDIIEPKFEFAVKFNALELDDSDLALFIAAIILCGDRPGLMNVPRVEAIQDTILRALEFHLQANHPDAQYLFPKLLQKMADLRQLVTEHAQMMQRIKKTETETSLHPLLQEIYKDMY
Sequence of Bile acid receptor (Homo sapiens) (Q96RI1 whole entry, looked up): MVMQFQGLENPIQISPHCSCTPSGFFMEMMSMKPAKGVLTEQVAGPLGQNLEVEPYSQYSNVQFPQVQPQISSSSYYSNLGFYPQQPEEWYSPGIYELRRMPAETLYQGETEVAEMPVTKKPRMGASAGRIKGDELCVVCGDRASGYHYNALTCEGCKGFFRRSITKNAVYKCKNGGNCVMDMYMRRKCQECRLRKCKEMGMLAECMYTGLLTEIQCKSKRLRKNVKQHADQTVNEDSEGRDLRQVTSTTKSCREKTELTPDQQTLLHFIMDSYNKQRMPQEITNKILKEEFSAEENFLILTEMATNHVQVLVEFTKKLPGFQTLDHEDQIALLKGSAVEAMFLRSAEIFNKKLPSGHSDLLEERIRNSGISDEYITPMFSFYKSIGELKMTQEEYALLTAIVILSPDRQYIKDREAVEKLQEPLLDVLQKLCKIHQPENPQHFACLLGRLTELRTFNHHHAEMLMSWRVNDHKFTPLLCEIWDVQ
Sequence of Vitamin D3 receptor (Homo sapiens) (P11473 whole entry, looked up): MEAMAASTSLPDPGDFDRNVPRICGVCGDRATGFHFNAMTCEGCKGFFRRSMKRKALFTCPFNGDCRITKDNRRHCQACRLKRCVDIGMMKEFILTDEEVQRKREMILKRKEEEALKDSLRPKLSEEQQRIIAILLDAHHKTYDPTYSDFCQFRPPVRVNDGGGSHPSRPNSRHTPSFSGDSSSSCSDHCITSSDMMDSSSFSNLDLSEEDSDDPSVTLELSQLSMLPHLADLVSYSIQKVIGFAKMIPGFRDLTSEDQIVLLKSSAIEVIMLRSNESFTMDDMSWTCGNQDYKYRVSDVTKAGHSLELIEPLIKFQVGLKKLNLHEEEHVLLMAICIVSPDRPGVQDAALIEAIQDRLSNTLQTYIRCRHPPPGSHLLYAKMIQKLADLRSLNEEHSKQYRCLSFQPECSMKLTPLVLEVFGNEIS
Sequence of Peroxisome proliferator-activated receptor gamma (Homo sapiens) (P37231 whole entry, looked up): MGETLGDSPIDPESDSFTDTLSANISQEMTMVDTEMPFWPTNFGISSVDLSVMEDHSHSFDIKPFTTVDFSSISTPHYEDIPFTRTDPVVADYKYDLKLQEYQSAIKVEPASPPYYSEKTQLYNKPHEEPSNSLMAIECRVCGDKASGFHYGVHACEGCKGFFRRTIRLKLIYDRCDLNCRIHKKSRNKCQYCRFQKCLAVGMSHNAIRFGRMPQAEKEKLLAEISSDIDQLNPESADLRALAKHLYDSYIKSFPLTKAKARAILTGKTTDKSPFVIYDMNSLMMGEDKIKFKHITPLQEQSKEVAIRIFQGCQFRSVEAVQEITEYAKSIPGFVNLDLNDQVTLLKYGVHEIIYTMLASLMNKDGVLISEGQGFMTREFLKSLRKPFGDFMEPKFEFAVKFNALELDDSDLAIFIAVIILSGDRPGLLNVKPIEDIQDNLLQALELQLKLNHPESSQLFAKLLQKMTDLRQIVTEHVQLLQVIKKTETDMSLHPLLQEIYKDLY

| Compound | Potency [1] | Potency [2] | Potency [3] | outcome [4] | Potency [5] | Potency [6] | Potency [7] | Potency [8] | Potency [9] | Potency [10] | outcome [11] | Potency [12] | Potency [13] | outcome [14] | Potency [15] | outcome [16] | Potency [17] | outcome [18] | outcome [19] | Potency [20] |
| --- | --- | --- | --- | --- | --- | --- | --- | --- | --- | --- | --- | --- | --- | --- | --- | --- | --- | --- | --- | --- |
| CN(C)C(=O)Oc1cc(OC(=O)N(C)C)cc(C(O)CNC(C)(C)C)c1 (stereo not drawn) | inactive | inactive | inactive | inactive | inactive | inactive | inactive | inactive | inactive | inactive | inactive | inactive | inactive | inactive | inactive | inactive | inactive | inactive | inactive |  |
| CC1=C2[C@H]3OC(=O)[C@@H](C)[C@@H]3CC[C@@]2(C)C=CC1=O | inactive | inactive | inactive | inactive | inactive | inactive |  | inactive | inactive | inactive | inactive | inactive | inactive | inactive | inactive | inactive | inactive |  |  | inactive |
| CC1N=C(N)OC1c1ccccc1 (stereo not drawn) | inactive | inactive | inactive | inactive |  | inactive | inactive | inactive |  |  | inactive | inactive | inactive |  | inactive | inactive | inactive |  | inactive | inactive |
| CCSC(=O)Cl | inactive | inactive | inactive | inactive |  | inactive |  | inactive | inactive | inactive |  | inactive |  | inactive | inactive | inactive | inactive | inactive |  |  |
| CNC(=O)Oc1ccccc1C(C)C | inactive | inactive | inactive | inactive |  | inactive | inactive | inactive | inactive | inactive |  | inactive |  |  | inactive |  | inactive | inactive |  | inactive |
| CCNc1nc(NCC)nc(SC)n1 | inactive | inactive | inactive | inactive | inactive |  |  | inactive | inactive |  |  |  |  |  | inactive |  | inactive | inactive | inactive | inactive |
| CCc1cc(OC)c(C[C@H](C)N)cc1OC | inactive | inactive | 63.7 µM (active) | inactive |  | inactive |  | inactive | inactive |  | inactive | inactive | inactive | inactive | inactive | inactive |  | inactive | inactive | inactive |
| NNCc1ccccc1 | inactive | 55.5 µM (active) | inactive | inactive |  | inactive | 5.55 µM (active) | inactive | inactive |  | inactive | inactive | inactive | inactive | inactive | inactive | inactive |  |  | inactive |
